According to PubChem BioAssay AID1159580 (chemical genetic matrix, 2015):
About 2,000 (36%) of roughly 5,500 compounds were called active. Inconclusive results (about 18%) are left out. Cut-off read from the data, not from the text of the source: active = normalized growth mostly below about 0.91 (no sharp cut-off); inconclusive = no clear call, values can overlap the other calls; inactive = mostly above about 0.92. This is one part of the list.

Test: chemical genetic growth profiling, strain panel (AID 1159580);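 note: tested at 20 µM; growth read once vehicle control cultures reached saturation at 30 °C; 1 = growth at the plate median or of vehicle wells; lower values mean less growth of the strain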
Conditions: growth OD

Measured: normalized growth

CCC(C)C(=O)OC1CC2(C)C(c3ccoc3)OC(=O)CC23OC2(C)OC34C(OC(=O)C(C)C)C3(O)C(OC(=O)C5(C)OC5C)C5(C)CC3(O)C(C)(C5C(=O)OC)C14O2 (stereo unspecified)
inactive: S. cerevisiae deletion strains, locus YAL013W, strain DEP1, hits give low values 1.02 | S. cerevisiae deletion strains, locus YBR021W, strain FUR4, hits give low values 1.01 | S. cerevisiae deletion strains, locus YBR229C, strain ROT2, hits give low values 1 | S. cerevisiae deletion strains, locus YCL029C, strain bik1, hits give low values 1.04 | S. cerevisiae deletion strains, locus YDL035C, strain GPR1, hits give low values 0.993 | S. cerevisiae deletion strains, locus YDL074C, strain BRE1, hits give low values 1.01 | S. cerevisiae deletion strains, locus YDL101C, strain DUN1, hits give low values 1.02 | S. cerevisiae deletion strains, locus YDL134C, strain PPH21, hits give low values 1.01 | S. cerevisiae deletion strains, locus YDL185W, strain tfp1, hits give low values 1.03 | S. cerevisiae deletion strains, locus YDL192W, strain arf1, hits give low values 1.01 | S. cerevisiae deletion strains, locus YDR101C, strain arx1, hits give low values 1.02 | S. cerevisiae deletion strains, locus YDR150W, strain NUM1, hits give low values 1.02 | S. cerevisiae deletion strains, locus YDR162C, strain NBP2, hits give low values 0.996 | S. cerevisiae deletion strains, locus YDR318W, strain mcm21, hits give low values 1.03 | S. cerevisiae deletion strains, locus YDR388W, hits give low values 1.02 | S. cerevisiae deletion strains, locus YDR502C, strain sam2, hits give low values 1.03 | S. cerevisiae deletion strains, locus YEL061C, strain CIN8, hits give low values 1.01 | S. cerevisiae deletion strains, locus YER110C, hits give low values 1.02 | S. cerevisiae deletion strains, locus YER155C, strain BEM2, hits give low values 1.02 | S. cerevisiae deletion strains, locus YER167W, strain BCK2, hits give low values 1.02 | S. cerevisiae deletion strains, locus YGL078C, strain dbp3, hits give low values 1.02 | S. cerevisiae deletion strains, locus YGL086W, strain mad1, hits give low values 1 | S. cerevisiae deletion strains, locus YGL248W, strain PDE1, hits give low values 1.01 | S. cerevisiae deletion strains, locus YGR078C, strain PAC10, hits give low values 1.02 | S. cerevisiae deletion strains, locus YGR135W, strain pre9, hits give low values 1.03 | S. cerevisiae deletion strains, locus YGR229C, strain SMI1, hits give low values 1.03 | S. cerevisiae deletion strains, locus YGR252W, strain gcn5, hits give low values 0.977 | S. cerevisiae deletion strains, locus YHR030C, strain SLT2, hits give low values 1.02 | S. cerevisiae deletion strains, locus YHR079C, strain IRE1 (second series), hits give low values 1.02 | S. cerevisiae deletion strains, locus YHR094C, strain hxt1, hits give low values 1.01 | S. cerevisiae deletion strains, locus YHR129C, strain ARP1, hits give low values 1.01 | S. cerevisiae deletion strains, locus YHR200W, strain rpn10, hits give low values 1.04 | S. cerevisiae deletion strains, locus YIL066C, strain RNR3, hits give low values 1.02 | S. cerevisiae deletion strains, locus YIL073C, strain SPO22, hits give low values 1 | S. cerevisiae deletion strains, locus YIL125W, strain kgd1, hits give low values 1.01 | S. cerevisiae deletion strains, locus YIR030C, strain dcg1, hits give low values 1.02 | S. cerevisiae deletion strains, locus YJL095W, strain BCK1, hits give low values 1.04 | S. cerevisiae deletion strains, locus YJL134W, strain LCB3, hits give low values 1.01 | S. cerevisiae deletion strains, locus YJL168C, strain set2, hits give low values 1.02 | S. cerevisiae deletion strains, locus YJL187C, strain SWE1 (second series), hits give low values 1.03 | S. cerevisiae deletion strains, locus YJR043C, strain POL32, hits give low values 1.04 | S. cerevisiae deletion strains, locus YJR075W, strain HOC1, hits give low values 1.03 | S. cerevisiae deletion strains, locus YKL009W, strain mrt4, hits give low values 0.994 | S. cerevisiae deletion strains, locus YKL068W, hits give low values 1.01 | S. cerevisiae deletion strains, locus YKL085W, strain MDH1 (second series), hits give low values 1.01 | S. cerevisiae deletion strains, locus YKL085W, strain MDH1, hits give low values 1.01 | S. cerevisiae deletion strains, locus YKL190W, strain CNB1, hits give low values 1 | S. cerevisiae deletion strains, locus YKR001C, strain vps1, hits give low values 1.01 | S. cerevisiae deletion strains, locus YLR039C, strain RIC1, hits give low values 0.862 | S. cerevisiae deletion strains, locus YLR058C, strain SHM2, hits give low values 0.999 | S. cerevisiae deletion strains, locus YLR102C, strain apc9, hits give low values 1.01 | S. cerevisiae deletion strains, locus YLR262C, strain YPT6, hits give low values 0.77 | S. cerevisiae deletion strains, locus YLR268W, strain sec22, hits give low values 1.05 | S. cerevisiae deletion strains, locus YLR330W, strain CHS5, hits give low values 1.08 | S. cerevisiae deletion strains, locus YLR342W, strain FKS1 (second series), hits give low values 1.01 | S. cerevisiae deletion strains, locus YLR371W, strain rom2, hits give low values 1.03 | S. cerevisiae deletion strains, locus YLR418C, strain cdc73, hits give low values 0.985 | S. cerevisiae deletion strains, locus YML016C, strain PPZ1, hits give low values 1 | S. cerevisiae deletion strains, locus YML032C, strain rad52, hits give low values 1.03 | S. cerevisiae deletion strains, locus YML124C, strain tub3, hits give low values 1.01 | S. cerevisiae deletion strains, locus YMR078C, strain ctf18, hits give low values 1.03 | S. cerevisiae deletion strains, locus YMR223W, strain ubp8, hits give low values 0.999 | S. cerevisiae deletion strains, locus YMR263W, strain SAP30, hits give low values 1.04 | S. cerevisiae deletion strains, locus YMR307W, strain GAS1, hits give low values 0.923 | S. cerevisiae deletion strains, locus YNL067W, strain RPL9B, hits give low values 1.03 | S. cerevisiae deletion strains, locus YNL128W, strain TEP1, hits give low values 1.01 | S. cerevisiae deletion strains, locus YNL153C, strain GIM3, hits give low values 1.03 | S. cerevisiae deletion strains, locus YNL233W, strain BNI4, hits give low values 1.01 | S. cerevisiae deletion strains, locus YNL250W, strain rad50, hits give low values 1.02 | S. cerevisiae deletion strains, locus YNL271C, strain bni1, hits give low values 1.03 | S. cerevisiae deletion strains, locus YNL298W, strain CLA4, hits give low values 1.03 | S. cerevisiae deletion strains, locus YNL307C, strain MCK1, hits give low values 1.03 | S. cerevisiae deletion strains, locus YNL322C, strain KRE1, hits give low values 1.02 | S. cerevisiae deletion strains, locus YNR052C, strain pop2, hits give low values 1.02 | S. cerevisiae deletion strains, locus YOL006C, strain TOP1, hits give low values 0.923 | S. cerevisiae deletion strains, locus YOL012C, strain htz1 1.81 | S. cerevisiae deletion strains, locus YOL147C, strain pex11, hits give low values 1.03 | S. cerevisiae deletion strains, locus YOR061W, strain CKA2, hits give low values 0.991 | S. cerevisiae deletion strains, locus YOR069W, strain VPS5, hits give low values 1.01 | S. cerevisiae deletion strains, locus YOR136W, strain idh2, hits give low values 1.01 | S. cerevisiae deletion strains, locus YOR144C, strain elg1, hits give low values 1.01 | S. cerevisiae deletion strains, locus YOR184W, strain ser1, hits give low values 1.04 | S. cerevisiae deletion strains, locus YOR316C, strain cot1, hits give low values 1.02 | S. cerevisiae deletion strains, locus YPL055C, strain LGE1, hits give low values 1.05 | S. cerevisiae deletion strains, locus YPL241C, strain CIN2, hits give low values 1.01 | S. cerevisiae deletion strains, locus YPR119W, strain clb2, hits give low values 1.01 | S. cerevisiae deletion strains, locus YPR141C, strain kar3, hits give low values 1.03 | S. cerevisiae deletion strains, locus YPR163C, strain tif3, hits give low values 1.02 | S. cerevisiae deletion strains, locus YPR167C, strain met16, hits give low values 1.02 | S. cerevisiae deletion strains, strain wtn01, hits give low values 1.03 | S. cerevisiae strains, strain wild type, hits give low values 1
